Assay results from the antibiotic and cytotoxicity screens of Wong et al. (2023).
About 500 (1.3%) of roughly 39,000 compounds were called active. What follows is part of a selection rich in actives, with near analogues and random picks from the rest.

test system: S. aureus RN4220; assay: growth inhibition call (relative growth <= 0.2); conditions: 50 µM

Row | Compound | growth inhibition call
1 | O=C(C[C@@H]1CC[C@H]2[C@@H](COC[C@@H](O)CN2C(=O)Nc2cc(Cl)cc(Cl)c2)O1)N1CCOCC1 | active
2 | C[C@@H]1CN([C@H](C)CO)C(=O)c2cccc(NC(=O)NC3CCCCC3)c2O[C@H]1CN(C)C(=O)Nc1ccc(C(F)(F)F)cc1 | inactive
3 | COCCOC(=O)N1C(=O)[C@@]2(c3cc(C#CCNC(N)=O)ccc31)[C@H](c1ccccc1OCCO)N1[C@H](c3ccccc3)[C@H](c3ccccc3)OC(=O)[C@H]1[C@@H]2C(N)=O | inactive
4 | COc1ccc(CN(C)C[C@H]2OCCCC[C@H](C)Oc3ccc(NC(=O)c4ccccc4)cc3C(=O)N([C@@H](C)CO)C[C@@H]2C)cc1 | inactive
5 | Cc1ccc(S(=O)(=O)N(C)C[C@H]2Oc3ccc(NC(=O)NC(C)C)cc3CC(=O)N([C@H](C)CO)C[C@H]2C)cc1 | inactive
6 | Cc1noc(C)c1S(=O)(=O)N(C)C[C@@H]1Oc2ccc(NS(C)(=O)=O)cc2CC(=O)N([C@H](C)CO)C[C@H]1C | inactive
7 | C[C@H]1CN([C@@H](C)CO)C(=O)CCCn2cc(nn2)CO[C@H]1CN(C)C(=O)Nc1ccc(C(F)(F)F)cc1 | inactive
8 | C/C=C/c1ccc2c(c1)O[C@@H](CN(C)C(=O)c1ccc3c(c1)OCO3)[C@@H](C)CN([C@@H](C)CO)S2(=O)=O | inactive
9 | Cc1noc(C)c1NC(=O)Nc1cccc2c1O[C@H](CN(C)Cc1ccc(C(=O)Nc3ccccc3N)cc1)[C@H](C)CN([C@@H](C)CO)C2=O | inactive
10 | O=C(NOC[C@H](O)CO)c1cc(Br)c(F)c(F)c1Nc1ccc(I)cc1F | inactive
11 | CN(C)CC(=O)N[C@H]1C=C[C@H](CC(=O)O)O[C@H]1CO | inactive
12 | CCC[C@@H]1C[C@@H](C(=O)N[C@@H]([C@H]2O[C@H](SC)[C@H](O)[C@@H](O)[C@H]2O)[C@@H](C)O)N(C)C1 | active
13 | C[C@H](CO)N1C[C@H](C)[C@@H](CN(C)C(=O)c2ccccc2)OCCCC[C@H](C)Oc2ccc(NC(=O)Nc3ccc4c(c3)OCO4)cc2C1=O | inactive
14 | C[C@H](CO)N1C[C@H](C)[C@H](CN(C)S(=O)(=O)c2cn(C)cn2)Oc2ccc(NC(=O)Cc3cn(C)c4ccccc34)cc2C1=O | inactive
15 | C[C@@H]1CCCCO[C@H](CN(C)S(=O)(=O)c2cn(C)cn2)[C@H](C)CN([C@H](C)CO)C(=O)c2cc(NS(=O)(=O)c3ccccc3)ccc2O1 | inactive
16 | CO[C@H](CN(C)C(=O)C1CCOCC1)[C@@H](C)CN(C(=O)Nc1ccc(C(F)(F)F)cc1)[C@@H](C)CO | active
17 | O=C(O)CN(CCc1ccccc1)CC(=O)O | inactive
18 | [N-]=[N+]=N[C@]1(CO)O[C@@H](n2ccc(N)nc2=O)[C@@H](O)[C@@H]1O | inactive
19 | COC1C=COC2(C)Oc3c(C)c(O)c4c(O)c(c5c(nc6cc(C)ccn65)c4c3C2=O)NC(=O)C(C)=CC=CC(C)C(O)C(C)C(O)C(C)C(OC(C)=O)C1C (centres undefined) | active
20 | CN1C(=O)c2cc(NC(=O)Nc3ccccc3F)ccc2OC[C@H]2O[C@@H](CC(=O)NCc3ccc(-c4ccccc4)cc3)CC[C@H]21 | inactive
21 | C[C@@H]1CN([C@H](C)CO)C(=O)c2cccc(NS(=O)(=O)c3ccc(F)cc3)c2O[C@H]1CN(C)S(=O)(=O)c1cccs1 | inactive
22 | S=c1ccss1 | active

Row | Compound | growth inhibition call
23 | CO[C@@H]1CN(C)C(=O)c2ccc(NS(C)(=O)=O)cc2OC[C@H](C)N(C(=O)C2CCCCC2)C[C@@H]1C | inactive
24 | COc1c(N2CCNC(C)C2)c(F)cc2c(=O)c(C(=O)O)cn(C3CC3)c12 (centres undefined) | active
25 | O=C(N[C@H](c1ccc(F)cc1)c1ccc2ccccc2n1)C1CCN(Cc2ccc(Oc3ccccc3)cc2)CC1 | inactive
26 | C[C@@H]1CN([C@@H](C)CO)C(=O)c2cccc(NS(=O)(=O)c3ccc(F)cc3)c2O[C@H]1CN(C)C(=O)Nc1ccc(C(F)(F)F)cc1 | inactive
27 | CO[C@@H]1CN(C)C(=O)c2ccc(NC(=O)C3CCCC3)cc2OC[C@@H](C)N(C(=O)Nc2ccc(C(F)(F)F)cc2)C[C@H]1C | inactive
28 | C[C@@H](NS(=O)(=O)c1cccc(F)c1)C(=O)O | inactive
29 | CC(C)CC#Cc1ccc2c(c1)O[C@@H](CN(C)C(=O)c1ccccn1)[C@H](C)CN([C@@H](C)CO)S2(=O)=O | inactive
30 | O=C(C[C@H]1C[C@@H]2c3cc(NS(=O)(=O)c4ccc(F)cc4)ccc3O[C@@H]2[C@@H](CO)O1)NCc1ccncc1 | inactive
31 | CCn1cc(C(=O)O)c(=O)c2ccc(C)nc21 | inactive
32 | COC1C(O)CC(=O)OC(C)CC=CC=CC(OC2CCC(N(C)C)C(C)O2)C(C)CC(CC=O)C1OC1OC(C)C(OC2CC(C)(O)C(O)C(C)O2)C(N(C)C)C1O (centres undefined) | active
33 | O=C(C[C@@H]1CC[C@H]2[C@@H](COC[C@H](O)CN2C(=O)Nc2cc(Cl)cc(Cl)c2)O1)N1CCOCC1 | inactive
34 | CN(C)[C@@H]1C(=O)[C@@H](C(=O)NCNCCCC[C@H](N)C(=O)O)C(=O)[C@@]2(O)C(=O)[C@@H]3C(=O)c4c(O)cccc4[C@@](C)(O)[C@H]3C[C@@H]12 | inactive
35 | CC(=O)O[C@H]1C[C@@]2(C)[C@@H](C[C@@H](O)[C@H]3[C@@]4(C)CC[C@@H](O)[C@@H](C)[C@H]4CC[C@@]32C)C1=C(CCC=C(C)C)C(=O)O | active
36 | CO[C@H]1O[C@H](COC(=O)NCCCCCC(=O)NO)[C@@H](OC(=O)Nc2ccccc2)[C@@H]2OC(=O)[C@H](Cc3cccc(Br)c3)C/C=C/C[C@@H](Cc3cccc(Br)c3)C(=O)O[C@@H]12 | inactive
37 | CSc1ccc2c(c1)N(CCC1CCCCN1C)c1ccccc1S2.Cl (centres undefined) | inactive
38 | Cn1nnnc1SCC1=C(C(=O)[O-])N2C(=O)C(NC(=O)C(OC=O)c3ccccc3)C2SC1.[Na+] (centres undefined) | active
39 | CCN(CC)c1ccc(N2CC=C[C@@]34O[C@@H]5C=CCCOC(=O)[C@@H]5[C@H]3C(=O)N([C@@H](C)CO)[C@@H]4C2=O)cc1 | inactive
40 | NC(=O)[C@H]1[C@@H]2C(=O)O[C@@H](c3ccccc3)[C@@H](c3ccccc3)N2[C@@H](c2ccccc2OCCO)[C@]12C(=O)Nc1ccc(C#CC3=CCCCC3)cc12 | inactive
41 | CO[C@H](CN(C)C(=O)C1CCOCC1)[C@@H](C)CN(C(=O)Nc1ccc(C(F)(F)F)cc1)[C@H](C)CO | active
42 | C[C@H]1CN([C@@H](C)CO)S(=O)(=O)c2ccc(C#CC(C)(C)O)cc2O[C@H]1CN(C)Cc1ccc(F)cc1 | inactive
43 | O=C(C[C@@H]1CC[C@@H]2[C@H](COC[C@@H](O)CN2C(=O)Nc2ccc(Cl)cc2)O1)NCCc1ccncc1 | inactive
44 | C[C@@H]1CCCCO[C@H](CN(C)C)[C@H](C)CN([C@@H](C)CO)C(=O)c2cc(NC(=O)CCCN(C)C)ccc2O1 | inactive
